# Reference: the supplement of paper PMC3334620
# The full ranking holds about 33,000 sequences; the median of “E-score (-0.5 to 0.5)” is about -0.035, and the highest 2% start at about 0.34. Shown is part of a subset that was picked to be rich in the highest values.
# Target: T1, Mot3 (UniProt P54785)
# T1 sequence: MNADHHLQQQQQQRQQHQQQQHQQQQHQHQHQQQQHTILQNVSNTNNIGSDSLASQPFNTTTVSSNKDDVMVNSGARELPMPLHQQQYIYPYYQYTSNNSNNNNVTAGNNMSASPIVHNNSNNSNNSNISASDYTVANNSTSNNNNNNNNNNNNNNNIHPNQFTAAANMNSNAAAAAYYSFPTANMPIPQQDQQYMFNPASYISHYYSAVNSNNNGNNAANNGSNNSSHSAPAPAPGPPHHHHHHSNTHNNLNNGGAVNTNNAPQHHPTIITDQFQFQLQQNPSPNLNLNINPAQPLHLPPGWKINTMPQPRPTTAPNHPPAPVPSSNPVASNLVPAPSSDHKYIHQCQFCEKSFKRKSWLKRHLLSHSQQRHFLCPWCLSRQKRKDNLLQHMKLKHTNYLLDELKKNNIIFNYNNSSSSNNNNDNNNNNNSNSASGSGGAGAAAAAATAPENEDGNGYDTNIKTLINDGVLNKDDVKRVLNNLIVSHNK
# Assay: PBM E-score (8-mer binding enrichment) (E-score (-0.5 to 0.5)); higher = stronger / more preferred TF binding
# Conditions: protein concentration: 200 nM; construct: GST-full length
# In short: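 Yeast transcription factors carrying a GST tag, as full-length proteins or DNA-binding domains, were produced by PURExpress in vitro transcription/translation. About 100-200 nM protein was applied to universal all-10-mer Agilent arrays, double-stranded by primer extension on fresh or once-stripped slides. Bound protein was detected with fluorescent anti-GST, and scans were normalised with masliner. The Universal PBM Analysis Suite gave each ungapped eight-base word, pooled with its reverse complement, an E-score, a modified Wilcoxon-Mann-Whitney statistic.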
row,Sequence,PBM E-score
1,CAACATGG,0.337
2,CCCTGCGA,-0.212
3,GAAAGGAC,-0.118
4,CACGCTTC,0.146
5,CAAGGCAG,0.0705
6,CATTACAG,0.287
7,ACGCAAGG,0.153
8,AGGCAATC,0.481
9,ATCTTAGC,-0.0857
10,ATTTCCCA,-0.0389
11,ACAGATCG,-0.134
12,GGCATGGA,-0.0411
13,TGATTACA,0.311
14,CCGTTTCA,-0.123
15,CGTGTATC,0.262
16,GGGAACAC,0.0104
17,ACCATTAA,0.0184
18,AGGGTCTA,-0.153
19,TAAAGGTA,0.382
20,GTTCCTTA,0.428
21,CACCCTTC,-0.121
22,CGGCAAGA,-0.115
23,AGATGTTG,-0.102
24,GACAGGAA,0.374
25,CAGATACG,-0.243

row,Sequence,PBM E-score
1,AGGACACT,-0.159
2,CAGTTGTA,0.00216
3,ACCGGCCG,-0.21
4,CAAGGCCG,-0.0783
5,GGAGAAAC,-0.149
6,AATAGGCA,0.479
7,CCATGTGA,0.141
8,TCTAGGAA,0.315
9,AACGTGTC,0.273
10,CAACAGTG,-0.0633
11,CGTTGGCA,0.00506
12,AAGGCGCG,0.252
13,GTCATGCA,0.0879
14,ATTCCTTG,0.0459
15,GGGCAACC,-0.175
16,AGGAAAAC,0.416
17,GCCTTTAA,0.322
18,ACGTGTAT,0.356
19,CAGTTCCC,-0.174
20,TATGTAGA,0.333
21,AAGAACCT,0.191
22,AGGAAGCG,-0.0464
23,AGTTTACG,0.188
24,TACATAGA,0.357
25,CCCAGGAG,-0.207

row,Sequence,PBM E-score
1,TGAAGTCA,0.0305
2,GTAAGGAA,0.366
3,CGGTCTAC,-0.0115
4,ACCGTGTG,0.175
5,CCCTTGCC,0.0298
6,CAGAGCCG,-0.157
7,ATGTAATC,0.367
8,AAGGCAGG,0.231
9,AACATGTG,0.278
10,AGTTCCTG,0.403
11,GCAGGCGC,0.361
12,ACACGTGG,0.236
13,CGAAGGCC,-0.0438
14,ACTAGCAG,0.109
15,CCTACCTA,0.156
16,ACATGCCT,0.366
17,ATGGGCAC,0.333
18,TCAACCAA,0.0249
19,GCAGGAAC,0.463
20,AGTTAGGA,0.108
21,CATGTGTA,0.331
22,TGCAGTAA,0.0245
23,GCGGTAAC,0.063
24,ATTACTCA,0.165
25,GAGCCTGC,0.389

row,Sequence,PBM E-score
1,ATCATCTG,-0.0881
2,CCGCTAAC,-0.0566
3,GATTACAA,0.359
4,ATAACCCC,-0.207
5,TATTCACA,0.221
6,GGTGACAA,-0.12
7,ACGTGTGA,0.184
8,GATACACA,0.14
9,ATATTAAA,0.184
10,CTCAAGCC,-0.236
11,ATGAACTC,-0.14
12,AGAGTGAT,0.105
13,AACGTTAT,0.123
14,ACTGTGTA,0.349
15,CTCAAGAC,-0.131
16,GAGGGACC,-0.298
17,CTGCCTAC,0.264
18,GGTGTAAA,0.297
19,TGTCTCAA,-0.078
20,AGCATGTG,0.179
21,GATTGAAC,0.142
22,CGTAGGAG,-0.0892
23,ACCGGTGA,-0.16
24,AGAGCCTA,0.177
25,AAGCAATC,-0.0271

row,Sequence,PBM E-score
1,CGCTGTTA,-0.0162
2,TCCGTTCA,-0.194
3,ACACGCTG,0.256
4,AAAGGCTC,0.354
5,TGGCACAA,-0.0932
6,AGGCGTTG,0.185
7,ATGAACGG,0.0117
8,AAGCACAG,0.0561
9,GTTGCCTA,0.488
10,AATGTAAC,0.218
11,CGTGTTTC,0.106
12,CGGAACGA,0.0162
13,AGAATGGA,-0.0583
14,ATTGCCTG,0.482
15,AGTCAGTG,-0.157
16,AGCGACTC,-0.134
17,CATGTTAC,0.332
18,AATGTAAT,0.377
19,ACCTTCCT,0.0149
20,CGTACCTA,0.395
21,CGCGTGCC,0.433
22,AAAGGTTC,0.12
23,AAGGCAAT,0.479
24,CAAGGCAA,0.479
25,ACCTAGCA,0.0477

row,Sequence,PBM E-score
1,AAGGTAAC,0.339
2,AAATTACG,0.249
3,CACAATCG,0.018
4,CTCTCTGC,-0.112
5,GACGCCCA,-0.158
6,GACATGTC,0.191
7,CACGTGGC,-0.0488
8,AAACATGA,0.327
9,CGTGTCAA,0.342
10,AGTTTACC,0.0908
11,ACGGCAGG,-0.17
12,CTTACATA,0.319
13,CAGGAGGG,-0.159
14,AAGGGCAA,0.127
15,GCCGTGTA,0.349
16,CGTTCCTC,0.167
17,CAGGCTCC,0.28
18,CCTTTACG,0.172
19,AGGAAAAT,0.416
20,CAGGAATG,-0.0291
21,AACCGACA,0.0529
22,CACATACA,0.239
23,GACTGGTA,-0.00685
24,ACAGACTG,-0.0643
25,CGGAAAAC,0.0409

row,Sequence,PBM E-score
1,CAGATCGA,-0.213
2,CGTGTCAG,0.223
3,GTGCCTCA,0.454
4,AGCATAAC,0.0259
5,TAAACCTA,-0.01
6,CTACAGGA,0.242
7,AACAGGCT,0.305
8,CCAGGGTA,-0.153
9,GAATACAC,0.363
10,AATGTACA,0.292
11,GCGAGGCA,0.148
12,ACAGCCCA,-0.0365
13,ATAGCGCA,-0.0413
14,ACGTTCCT,0.447
15,ACGTAATA,0.35
16,AGGTAACT,0.297
17,CAGGCAGG,0.306
18,AGAAGAGA,-0.102
19,GTCTACAC,0.275
20,ACAGGCGA,0.0648
21,CACCTACA,0.227
22,AGGGAACC,0.00909
